Reference: PubChem BioAssay (Tox21)
Records with an inconclusive call do not appear. Values without a mark were called inactive. The source made the active and inactive calls. Calls follow the shape of the dose curve; as a rule, active = well fitted inhibition curve with a large enough effect in the repeat runs; inconclusive = weak or mixed curves; inactive = no such curve, though single readings can be large or run the other way.

These compounds were tested against Cytochrome P450 1A2 (Homo sapiens) (UniProt P05177) (assay: Cytochrome P450 Family 1 Subfamily A Member 2 (CYP1A2) small molecule antagonists: luciferase reporter qHTS assay (AID 1671199; also: nearly all actives have a fitted effect of over 50% in size)). Conditions: P450-Glo CYP1A2 enzyme, luciferin luminescence, 1 h; series mostly up to 53 µM; activity change, negative = inhibition: at the top concentration.
Sequence of Cytochrome P450 1A2 (Homo sapiens) (P05177 whole entry, looked up): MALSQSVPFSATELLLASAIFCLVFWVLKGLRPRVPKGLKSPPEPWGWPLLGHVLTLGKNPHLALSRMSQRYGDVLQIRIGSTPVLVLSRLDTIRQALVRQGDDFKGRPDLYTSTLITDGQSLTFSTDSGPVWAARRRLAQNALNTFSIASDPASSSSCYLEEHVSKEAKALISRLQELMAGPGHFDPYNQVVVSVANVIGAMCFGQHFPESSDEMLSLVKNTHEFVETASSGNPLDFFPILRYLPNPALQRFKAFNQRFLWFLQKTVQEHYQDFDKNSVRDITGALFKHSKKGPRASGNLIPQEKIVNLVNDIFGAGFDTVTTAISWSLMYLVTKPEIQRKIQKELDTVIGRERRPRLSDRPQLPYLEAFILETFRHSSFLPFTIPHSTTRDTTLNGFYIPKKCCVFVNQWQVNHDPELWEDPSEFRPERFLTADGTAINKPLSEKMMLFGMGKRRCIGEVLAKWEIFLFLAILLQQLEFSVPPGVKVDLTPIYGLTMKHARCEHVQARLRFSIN
Text: National Center for Advancing Translational Sciences [NCATS]
U.S. Environmental Protection Agency [EPA]
National Institutes of Environmental Health Sciences [NIEHS]
National Toxicology Program [NTP]
U.S. Food and Drug Administration [FDA]
Cytochrome P450 (CYP) enzymes are membrane-bound hemeproteins that play a key role in metabolism of drugs and xenobiotics. Evaluation of the effect of chemicals on CYP isozymes is useful to minimize the adverse drug reactions and toxicities in drug development process. Tox21 chemicals were tested for their effect on CYP enzyme activities by using P450-Glo (TM) screening systems (Promega Corporation, Madison, WI). These systems provide a luminescent method containing proluciferin substrates and are converted to luciferin products by CYP isozymes. The luciferin products formed are detected with a luciferin detection reagent, and the amount of light produced is proportional to CYP activity. P450-Glo (TM) CYP1A2 screening system (Catalog. No. V9770) was used to detect the compounds that interfere in CYP1A2 activity. The positive control compound used for CYP1A2 assay is furafylline (Sigma-Aldrich, St. Louis, MO).
Tox21 Assay Protocol Summary:
Two ul of enzyme-substrate mix was dispensed into medium binding white/solid 1536-well plates (Greiner Bio-One North America Inc., Monroe, NC) using a BioRaptr Flying Reagent Dispenser (FRD, Beckman Coulter, Brea, CA). Compounds dissolved in DMSO and positive control (furafyllline) were transferred to the assay plates at 23 nl using a Pintool station (Wako, San Diego, CA). The assay plates were incubated at room temperature for 10 min. Then 2 ul of NADPH regeneration solution was added to each well of the assay plates using an FRD and incubated at room temperature for 1 h. The reaction was stopped by adding 4 ul of detection reagent using an FRD and after 20 min incubation at room temperature the luminescence signal was measured using a ViewLux plate reader (Perkin Elmer, Shelton, CT). Data were expressed as relative luminescence units.
% is scaled to controls: 0 for no effect and ±100 for the full control effect; potency is read from the fitted curve at half-maximal effect.

| Structure (SMILES) | activity change, negative = inhibition | Potency |
| --- | --- | --- |
| CCCCOC(=O)c1ccccc1 | -26.5% [at 115 µM] | – |
| CN1CCN(CC(=O)N2c3ccccc3C(=O)Nc3cccnc32)CC1 | 13.2% [at 10.5 µM] | – |
| C=CC(OCC)OCC | -15% [at 115 µM] | – |
| Cc1c(I)c(=O)n(-c2ccccc2)n1C | -21.3% | – |
| CC(=O)OC(C)OC(=O)C(C)c1ccc(-c2ccccc2)c(F)c1 (stereo not given) | – | 8.71 µM (active) |
| CC/C=C\CC1=C(C)CCC1=O | – | 31.7 µM (active) |
| Cc1cc(Cl)c(C)cc1Cl | -19.7% [at 115 µM] | – |
| CCCCCOC(=O)CCC | -16.5% [at 115 µM] | – |
| Cc1ccc(S(=O)(=O)O)c(C)c1 | -10.4% [at 115 µM] | – |
| CC(S)C(=O)NCC(=O)O (stereo not given) | 3.02% | – |
| Cc1ccccc1C(=O)Nc1ccc(C(=O)N2CCCC(N(C)C)c3ccccc32)cc1 (stereo not given) | 7.91% | – |
| N[C@@H](CCC(=O)Nc1ccc([N+](=O)[O-])cc1)C(=O)O | -14.4% [at 115 µM] | – |
| COc1nccnc1NS(=O)(=O)c1ccc(N)cc1 | -7.39% | – |
| CCCCCCCCCC(C)=O | -18.2% [at 115 µM] | – |
| NNc1nnc(NN)c2ccccc12 | – | 36.3 µM (active) |
| O=C(NCCN1CCOCC1)c1ccc(Cl)cc1 | -14.1% | – |
| O=C1c2cccc3c2[C@H](CCC3)CN1[C@@H]1CN2CCC1CC2 | 8.85% | – |
| C=C(C)C(=O)OCCOP(=O)(O)OCCOC(=O)C(=C)C | -17% [at 115 µM] | – |
| CCCCCCCCC(=O)Cl | – | 64 µM (active) |
| ClCCCl | -1.31% [at 115 µM] | – |

| Structure (SMILES) | activity change, negative = inhibition | Potency |
| --- | --- | --- |
| Cc1cc(C(C)(C)C)c(O)c(C)c1CC1=NCCN1 | 1.59% | – |
| C=COCCOCCOCCOC=C | – | 35.6 µM (active) |
| COc1ccc(S(=O)(=O)N2c3ccc(Cl)cc3[C@@](O)(c3ccccc3Cl)[C@H]2C(=O)N2CCC[C@@H]2C(N)=O)cc1OC | 5.52% | – |
| C[C@@H](Oc1ccc(CNC(=O)c2cccnc2Oc2ccc3c(c2)OCO3)c(F)c1)C(=O)O | -24.5% [at 115 µM] | – |
| CC(=O)c1ccc2c(c1)Cc1ccccc1-2 | – | 1.79 µM (active) |
| CCCC/C=C\CCCCCCCCCC=O | -10.2% [at 115 µM] | – |
| C=C1CC/C=C(\C)CC[C@@H]2[C@@H]1CC2(C)C | -11.5% [at 115 µM] | – |
| CC(C)CCCC(C)(C)O | -12.5% [at 115 µM] | – |
| Oc1cn2c(n1)Nc1ccc(Cl)c(Cl)c1C2 | – | 2.81 µM (active) |
| OCCC(F)(F)C(F)(F)C(F)(F)C(F)(F)C(F)(F)C(F)(F)C(F)(F)C(F)(F)F | -1.01% [at 115 µM] | – |
| FC(F)(F)c1ccccc1-n1ccnc1 | – | 5.49 µM (active) |
| CCCCOCCOC(=O)COc1nc(Cl)c(Cl)cc1Cl | – | 39.9 µM (active) |
| O=C(OCC1(COC(=O)c2cccnc2)CCCC(COC(=O)c2cccnc2)(COC(=O)c2cccnc2)C1O)c1cccnc1 | 5.63% | – |
| CC(C)(C)OC(=O)c1ccc(O)cc1 | – | 31.7 µM (active) |
| O=C(O)Cc1ccc(Cl)cc1Cl | -17.2% [at 115 µM] | – |
| O=C1O[C@@H]2[C@@H](O)[C@H](O)O[C@@H]2[C@H]1O | -9.56% [at 115 µM] | – |
| Cc1ccccc1N=O | – | 41 µM (active) |
| O=C(OCC(O)CO)c1ccccc1Nc1ccnc2c(C(F)(F)F)cccc12 (stereo not given) | – | 2.88 µM (active) |
| COc1ccc(Br)c(C)c1 | – | 32 µM (active) |
| O=C(Nc1ccc(Cl)c(Cl)c1)C1CC1 | – | 0.456 µM (active) |
